Results on 5 compounds are retold here after PubChem BioAssay.

Each structure is given as a SMILES string. Calls of active or inactive are those of the source. Unless noted, how the calls were made is not given here.

In experiment [1] the test system is Wnt5a (protein binding on small-molecule microarray). Kind of experiment: Wnt5a binders on small-molecule microarray, primary screen, biophysical, 635/667 nm fluorescence (AID 1142).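 Further: fluorescence read at 667 nm with signal to noise per printed feature.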 The settings on record: 635 nm fluorescence, higher = more signal.
Experiment [2] is described as follows: cell viability in Huh7 cells, primary screen, cytotoxicity control for HCV replication inhibitor project, CellTiter-Glo luminescence, basal, 48 h (AID 1143).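 Further: Huh7 hepatoma cells carrying a hepatitis C replication reporter with no stimulus; test concentration not given here.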 The settings on record: Huh7 HCV replicon, higher = more signal, called active from +8 up or from −8 down. (Cellular ATP, detected with luciferase, serves as a proxy for viable cell number.)
Experiment [3] is described as follows: P. aeruginosa biofilm formation inhibitors, primary screen, PAO1 strain, BacTiter-Glo luminescence, LB-PBS (AID 1144). The settings on record: 12 h, higher = more signal.
The nature of experiment [4]: CREB reporter modulators without forskolin, primary screen, cell-based, PC12, CRE-LacZ reporter, unstimulated (AID 1145). The settings on record: no forskolin, luminescence, 4.5 h, higher = more signal, called active from +8 up or from −8 down.
Experiment [5] in a line: CREB reporter modulators under forskolin, primary screen, cell-based, PC12, CRE-LacZ reporter, forskolin-stimulated (AID 1146).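 Further: PC12 cells with 6xCRE LacZ reporter stimulated by forskolin 10 µM; beta-galactosidase reporter signal reflecting CREB driven transcription.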 The settings on record: luminescence, 4.5 h, higher = more signal, called active from +8 up or from −8 down.
Experiment [6] has as its target Streptavidin (Streptomyces avidinii) (UniProt P22629). Kind of experiment: streptavidin binders on small-molecule microarray, primary screen, artefact control for SMM compound annotation, biophysical, 635/667 nm fluorescence (AID 1147).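 Further: signal reflects streptavidin binding to arrayed compounds as a control protein.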 The settings on record: streptavidin binding, higher = more signal.
The nature of experiment [7]: small-molecule binders of probe aInhba, primary screen, biochemical, small-molecule microarray, 635/667 nm fluorescence (AID 1148).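 Further: score merges 667nm spot fluorescence with signal-to-noise for antibody binding to printed compounds.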 The settings on record: higher = more signal.
The target of experiment [8] is Torsin-1A (Homo sapiens) (UniProt O14656). Put plainly: torsin A binders from cell lysate, primary screen, small-molecule microarray, wild-type, 635/667 nm (AID 1149). The settings on record: COS7 hTOR1A-WT lysate, 635 nm fluorescence, higher = more signal.
Torsin-1A (Homo sapiens), sequence (O14656 whole entry, looked up): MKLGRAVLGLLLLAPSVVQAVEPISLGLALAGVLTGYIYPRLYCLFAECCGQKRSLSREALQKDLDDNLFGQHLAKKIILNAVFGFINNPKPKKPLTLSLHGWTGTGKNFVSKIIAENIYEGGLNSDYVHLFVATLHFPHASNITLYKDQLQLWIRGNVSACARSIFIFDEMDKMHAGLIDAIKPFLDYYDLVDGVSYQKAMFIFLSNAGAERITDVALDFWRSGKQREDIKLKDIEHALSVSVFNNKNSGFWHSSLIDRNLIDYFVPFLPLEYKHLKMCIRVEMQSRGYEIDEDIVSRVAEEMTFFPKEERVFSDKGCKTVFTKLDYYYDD
Experiment [9] has the same target. Kind of experiment: small-molecule binders of mutant TOR1A in lysate, primary screen, cell lysate, small-molecule microarray, COS7 lysate, 635/667 nm fluorescence (AID 1150).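 Further: score pools 667 nm emission and signal to noise measuring lysate protein binding.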 The settings on record: COS7 hTOR1A mutant lysate, 635 nm fluorescence, higher = more signal.
For experiment [10], the system named is Sonic hedgehog protein (Shh). Put plainly: small-molecule binders of Shh protein, primary screen, biochemical, small-molecule microarray, 635/667 nm fluorescence (AID 1151).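 Further: Shh protein binding to compounds spotted on small-molecule microarray slides; score combines spot fluorescence intensity with signal-to-noise across triplicate slides.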 The settings on record: small-molecule microarray binding, 635 nm fluorescence; higher = more signal.
Experiment [11] can be described thus: E. coli DRC41 culture turbidity changes, primary screen, E. coli filamentation inducer project, strain DRC41, OD650, 48 h (AID 1152).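 Further: E. coli MC1000 strain DRC41 lacking acrAB efflux pump and sulA.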 The settings on record: E. coli DRC41 (acrAB sulA), higher = more signal, called active from +8 up or from −8 down.
A short description of experiment [12]: small-molecule binders of probe aLefty1, primary screen, biochemical, small-molecule microarray, 635/667 nm fluorescence (AID 1153).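 Further: score merges spot fluorescence with signal-to-noise ratio from the scanned slide images.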 The settings on record: higher = more signal.
Experiment [13] is described as follows: PSAC antagonists in infected red cells, primary screen, cell-based, P. falciparum Indochina, OD700, 1 h (AID 1154). The settings on record: P. falciparum Indochina infected RBC osmotic lysis, higher = more signal, called active from +8 up or from −8 down.
The nature of experiment [14]: PSAC antagonists in infected red cells, primary screen, cell-based, P. falciparum Indochina, OD700, 2 h (AID 1155).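 Further: lysis reports solute entry through the parasite surface anion channel PSAC; channel blockers reduce lysis of infected cells.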 The settings on record: P. falciparum Indochina infected erythrocytes, osmotic lysis OD700; higher = more signal, called active from +8 up or from −8 down.
A short description of experiment [15]: osmotic lysis modulators in infected erythrocytes, primary screen, PSAC antagonist project, cell-based, P. falciparum Indochina, OD700, 3 h (AID 1156). The settings on record: higher = more signal, called active from +8 up or from −8 down.
Experiment [16] in a line: PSAC antagonists in infected red cells, primary screen, cell-based, P. falciparum Indochina, OD700, 18 h (AID 1157). The settings on record: P. falciparum Indochina infected erythrocytes, osmotic lysis OD700, 18 h; higher = more signal, called active from +8 up or from −8 down.
Experiment [17] is described as follows: modulators of S6 phosphorylation in cells, primary screen, cell-based, A549, cytoblot, luminescence, serum-stimulated (AID 1158).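 Further: serum-stimulated A549 lung adenocarcinoma cells; signal is phosphorylated S6 detected by cytoblot immunostaining with HRP secondary.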 The settings on record: A549 phospho-S6 cytoblot, 5 h, higher = more signal.
Experiment [18] deals with NADPH oxidase 2 (Homo sapiens) (UniProt P04839). Kind of experiment: NOX2-dependent H2O2 signal modulators, primary screen, NOX inhibitor project, cell-based, HEK293-NOX2, PMA-stimulated, Amplex Red fluorescence (AID 1159). Further: test concentration not given here. The settings on record: 45 min, higher = more signal, called active from +8 up or from −8 down.
NADPH oxidase 2 (Homo sapiens), sequence (P04839 whole entry, looked up): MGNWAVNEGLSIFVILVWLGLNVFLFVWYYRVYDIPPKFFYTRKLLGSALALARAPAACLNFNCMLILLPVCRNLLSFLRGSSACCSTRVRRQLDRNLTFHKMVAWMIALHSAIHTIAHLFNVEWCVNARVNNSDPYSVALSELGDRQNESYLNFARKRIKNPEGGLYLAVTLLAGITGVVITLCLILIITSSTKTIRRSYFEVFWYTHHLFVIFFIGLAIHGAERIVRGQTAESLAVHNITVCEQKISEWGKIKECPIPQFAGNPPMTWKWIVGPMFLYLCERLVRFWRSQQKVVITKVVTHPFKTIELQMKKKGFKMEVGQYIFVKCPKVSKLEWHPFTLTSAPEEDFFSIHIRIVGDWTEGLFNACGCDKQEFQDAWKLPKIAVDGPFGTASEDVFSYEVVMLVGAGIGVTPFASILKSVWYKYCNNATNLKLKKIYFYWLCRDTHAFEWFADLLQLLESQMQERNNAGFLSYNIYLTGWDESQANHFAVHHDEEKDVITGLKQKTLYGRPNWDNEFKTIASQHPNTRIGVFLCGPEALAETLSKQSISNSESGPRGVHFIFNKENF
For experiment [19], the target named is NADPH oxidase 4 (Homo sapiens) (UniProt Q9NPH5). Put plainly: NOX4-dependent H2O2 signal modulators, primary screen, NOX inhibitor project, cell-based, HEK293-NOX4, tetracycline-induced, Amplex Red fluorescence (AID 1160). The settings on record: 45 min, higher = more signal, called active from +8 up or from −8 down.
NADPH oxidase 4 (Homo sapiens), sequence (Q9NPH5 whole entry, looked up): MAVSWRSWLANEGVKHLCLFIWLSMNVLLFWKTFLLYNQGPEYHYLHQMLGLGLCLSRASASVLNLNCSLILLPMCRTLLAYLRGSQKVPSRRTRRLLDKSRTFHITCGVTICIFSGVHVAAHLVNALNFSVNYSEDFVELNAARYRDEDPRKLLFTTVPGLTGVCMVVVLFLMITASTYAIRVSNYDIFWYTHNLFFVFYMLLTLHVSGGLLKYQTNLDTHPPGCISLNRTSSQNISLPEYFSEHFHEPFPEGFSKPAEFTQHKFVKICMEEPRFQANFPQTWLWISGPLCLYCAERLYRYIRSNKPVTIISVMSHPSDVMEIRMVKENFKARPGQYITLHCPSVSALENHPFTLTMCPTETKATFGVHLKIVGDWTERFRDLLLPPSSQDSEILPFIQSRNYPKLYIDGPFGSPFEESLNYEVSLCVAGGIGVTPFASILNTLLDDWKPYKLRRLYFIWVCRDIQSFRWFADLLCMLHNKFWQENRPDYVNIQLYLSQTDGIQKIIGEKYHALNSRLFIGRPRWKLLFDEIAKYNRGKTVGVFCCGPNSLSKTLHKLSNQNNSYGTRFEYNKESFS
Experiment [20] deals with NADPH oxidase 5 (Homo sapiens) (UniProt Q96PH1). Kind of experiment: NOX5-dependent H2O2 signal modulators, primary screen, NOX inhibitor project, cell-based, HEK293-NOX5, Amplex Red fluorescence (AID 1161). The settings on record: HEK293-NOX5, ionomycin, 45 min, higher = more signal.
NADPH oxidase 5 (Homo sapiens), sequence (Q96PH1 whole entry, looked up): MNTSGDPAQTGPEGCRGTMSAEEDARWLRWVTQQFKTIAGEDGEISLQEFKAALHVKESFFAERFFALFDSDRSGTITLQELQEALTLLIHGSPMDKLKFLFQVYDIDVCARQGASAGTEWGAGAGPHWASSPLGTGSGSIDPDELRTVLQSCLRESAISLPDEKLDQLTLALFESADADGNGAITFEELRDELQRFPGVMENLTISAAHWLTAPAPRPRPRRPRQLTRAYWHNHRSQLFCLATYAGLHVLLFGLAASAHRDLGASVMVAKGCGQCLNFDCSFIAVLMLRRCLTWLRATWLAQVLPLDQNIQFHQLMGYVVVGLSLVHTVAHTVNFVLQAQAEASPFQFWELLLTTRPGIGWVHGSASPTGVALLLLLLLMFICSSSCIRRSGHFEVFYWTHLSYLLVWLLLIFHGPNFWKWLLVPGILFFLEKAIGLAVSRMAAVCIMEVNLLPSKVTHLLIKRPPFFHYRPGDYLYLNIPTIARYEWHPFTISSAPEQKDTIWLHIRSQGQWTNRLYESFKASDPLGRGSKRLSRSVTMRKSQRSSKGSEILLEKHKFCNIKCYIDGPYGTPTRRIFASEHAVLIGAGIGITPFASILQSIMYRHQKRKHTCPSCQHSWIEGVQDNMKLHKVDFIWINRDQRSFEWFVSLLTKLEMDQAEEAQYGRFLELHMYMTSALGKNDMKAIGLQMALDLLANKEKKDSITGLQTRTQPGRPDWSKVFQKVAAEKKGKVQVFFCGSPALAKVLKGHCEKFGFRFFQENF

Streptavidin (Streptomyces avidinii), sequence (P22629 whole entry, looked up): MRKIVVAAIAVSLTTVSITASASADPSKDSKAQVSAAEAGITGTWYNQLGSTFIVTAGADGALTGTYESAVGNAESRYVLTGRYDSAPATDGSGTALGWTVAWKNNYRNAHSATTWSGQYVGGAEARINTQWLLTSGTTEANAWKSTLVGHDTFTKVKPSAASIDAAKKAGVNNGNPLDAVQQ

In the case of `COc1ccc(C(=O)Nc2ccc3c(c2)[C@@]2(O[C@H](CCO)[C@@H]([Si](C)(C)c4ccc(OC)cc4)[C@@H]2C)C(=O)N3Cc2ccccc2)cc1`, the composite z-score in [1] was 0.0753; in [6], 0.0576; in [7], 0.288; in the experiment with Torsin-1A (Homo sapiens) [8] it was -0.193; with Torsin-1A (Homo sapiens) [9], 0.46; in experiment [10], 1.93. The same compound returned a composite z-score in [12] of 0.778. In addition, the z-score in [2] is -8.09 (active); in [3], -0.0986 (inactive); in experiment [4], 5.6 (inactive); in experiment [5], -0.352 (inactive); in [11], -0.134 (inactive); in [13], 3.2 (inactive). Moreover, the z-score in experiment [14] was 0.98 (inactive); in experiment [15], 0.768 (inactive); in experiment [16] it was -0.188 (inactive); in [17], 0.721; in experiment [18], -4.96 (inactive); in experiment [19] it was -1.62 (inactive). Also, in experiment [20], the z-score was determined as 0.371.

For `CC(C)N1C(=O)c2ccccc2[C@@H](C(=O)NCC(F)(F)F)[C@@H]1c1ccc(CO)cc1`, the composite z-score in experiment [1] was -0.167; in experiment [6] it was -0.268; in experiment [7], -0.152; in the experiment with Torsin-1A (Homo sapiens) [8], -0.0705; with Torsin-1A (Homo sapiens) [9] it was -1.02; in experiment [10] it was 0.119. In addition, in experiment [12], the composite z-score was 0.0376. The z-score is 0.837 (inactive) in experiment [2]; 1.03 (inactive) in experiment [3]; 0.145 (inactive) in experiment [4]; 0.557 (inactive) in experiment [5]; -0.234 (inactive) in [11]; 2.15 (inactive) in experiment [13]. The z-score in experiment [14] is 0.336 (inactive); in experiment [15], 0.181 (inactive); in experiment [16], -0.0376 (inactive); in experiment [17], -0.165; in experiment [18], 0.74 (inactive); in [19], 0.912 (inactive). The z-score in experiment [20] is -1.21.

Turning to `C=C(CCCC)/C(=C/C[C@@H](OC(C)=O)c1ccc(CO)o1)c1cnc2ccccc2c1`, the composite z-score in experiment [1] is 0.401; in experiment [6], 0.843; in experiment [7] it was 0.0536; with Torsin-1A (Homo sapiens) [8], 1.18; with Torsin-1A (Homo sapiens) [9], 1.13; in experiment [10] it was 1.39. The composite z-score in experiment [12] came to 0.0077. Further, the z-score was -0.257 (inactive) in experiment [2]; -0.134 (inactive) in experiment [3]; 2.76 (inactive) in experiment [4]; 0.128 (inactive) in [5]; 0.105 (inactive) in [11]; 9.2 (active) in experiment [13]. Besides, the z-score in experiment [14] is 1.25 (inactive); in [15] it was 2.11 (inactive); in [16], 0.406 (inactive); in [17] it was 0.509; in experiment [18], -0.383 (inactive); in [19], -0.837 (inactive). In addition, the z-score in experiment [20] is -0.426.

On to `CN(C)c1ccc(C(O)C2C=CC3C(=O)N(Cc4ccccc4)C(=O)C3N2n2cnnc2)cc1` (stereo not given), for which the composite z-score in experiment [1] is -0.347; in [6] it was 0.143; in [7] it was -0.149; in the experiment with Torsin-1A (Homo sapiens) [8], 0.131; with Torsin-1A (Homo sapiens) [9], -0.243; in experiment [10], -0.11. Also, the composite z-score in experiment [12] is -0.115. Also, the z-score was 0.166 (inactive) in experiment [2]; -1.85 (inactive) in experiment [3]; -1.09 (inactive) in experiment [4]; -0.607 (inactive) in experiment [5]; 1.3 (inactive) in experiment [11]; 0.0651 (inactive) in [13]. In addition, the z-score is -0.318 (inactive) in [14]; 0.747 (inactive) in experiment [15]; -0.553 (inactive) in experiment [16]; 1.02 in experiment [17]; 0.683 (inactive) in [18]; -0.524 (inactive) in [19]. The compound also came in with a z-score in experiment [20] of 0.36.

On to `CC(C)(C)OC(=O)CC[C@@]1(C(=O)NCCN2CCOCC2)N=C(c2ccc(OCCCO)cc2)O[C@@H]1c1ccccc1CN=[N+]=[N-]`, for which the composite z-score in experiment [1] is -0.119; in [6], 1.01; in [7], -0.0494; in the experiment with Torsin-1A (Homo sapiens) [8] it was -0.428; with Torsin-1A (Homo sapiens) [9], 0.467; in experiment [10], -0.919. Moreover, the composite z-score in [12] is -0.0255. The z-score in experiment [2] is 0.0704 (inactive); in [3], -0.495 (inactive); in experiment [4], -0.277 (inactive); in [5], 0.54 (inactive); in [11], -0.936 (inactive); in experiment [13] it was 24.4 (active). The z-score in experiment [14] is 11.3 (active); in experiment [15], 0.0031 (inactive); in experiment [16], 1.21 (inactive); in experiment [17] it was -0.464; in experiment [18] it was 0.73 (inactive); in experiment [19], 1.46 (inactive). The compound also returned a z-score in [20] of 1.54.
